According to PubChem BioAssay (EPA / NIEHS):
Values joined by “and” are separate entries in the source; they are usually repeats but may differ in a detail not shown here. Identical values can stand only once. Inconclusive results are not listed. The source holds several records for some structures; these can differ, active in one and inactive in another. Active and inactive are the calls of the source. How the source made its calls, unless noted: active means hit-call score of the fitted dose curve at least 0.9, where 1 is the maximum; inactive means score below 0.9.

Columns and labels:
[1] = ATG_TCF_b_cat_CIS: Attagene CIS-FACTORIAL HepG2 Assay for human T-Cell-Factor with beta-catenin (TCF/b-cat) (AID 2282965); conditions: HepG2 TCF/beta-catenin cis-reporter transcription, actives raise or lower the signal
Procedure, shortened: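 Using capillary electrophoresis as the read-out, labelled reporter cDNA fragments from transiently transfected HepG2 were sized and quantified. Exposure lasted 24 hours; activity in either direction was referenced to DMSO.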

[2] = ATG_TAL_CIS: Attagene CIS-FACTORIAL HepG2 Assay for human TAL Basal Promoter (AID 2282966); conditions: HepG2 Attagene cis-factorial TAL promoter reporter; actives raise or lower the signal;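 further: background control endpoint measuring basal TAL promoter reporter mRNA not a specific factor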
Procedure, shortened: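 Fluorescence of labelled reporter cDNA fragments, resolved by capillary electrophoresis, gave the readout. Human HepG2 liver cells carried transiently transfected cis-element reporter units and were treated for 24 hours; activity was fitted bidirectionally against DMSO.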

[3] = ATG_TGFb_CIS: Attagene CIS-FACTORIAL HepG2 Assay for human Transforming Growth Factor (TGF) (AID 2282967); conditions: HepG2 Attagene CIS TGFb reporter, mRNA transcription; actives raise or lower the signal
Procedure, shortened: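 HepG2 cells transiently transfected with cis-promoter-driven multiple reporter units measure endogenous TF activity; reporter mRNA quantified at 24 h by RT-PCR, FAM labeling, HpaI digestion and capillary electrophoresis. Bidirectional fit vs DMSO.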

[4] = ATG_VDRE_CIS: Attagene CIS-FACTORIAL HepG2 Assay for human Vitamin D Receptor Element (VDRE) (AID 2282968); conditions: HepG2 VDRE cis-reporter transcription, actives raise or lower the signal
Procedure, shortened: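 HepG2 cells transiently transfected with cis-element reporter units, dosed 24 h; reporter mRNA measured by RT-PCR, 6-FAM labeling, HpaI digestion and capillary electrophoresis. Activity fitted bidirectionally against DMSO baseline.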

[5] = molecular target: Estrogen receptor (Homo sapiens) (UniProt P03372); assay: ATG_ERa_TRANS: Attagene TRANS-FACTORIAL HepG2 Assay for human Estrogen Receptor alpha (ERa) (AID 2282970; active means hit-call score of the fitted dose curve at least 0.9, where 1 is the maximum); conditions: HepG2 Attagene TRANS ERa GAL4 reporter, mRNA
Procedure, shortened: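 Human liver HepG2, transient transfection of multiple GAL4-UAS reporter units; TRANS format (exogenous NR-Gal4 chimera). 24 h dosing. Readout: reporter mRNA, RT-PCR, 6-FAM primer extension, HpaI digest, capillary electrophoresis. Positive direction vs DMSO.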

[6] = molecular target: X-box-binding protein 1 (Homo sapiens) (UniProt P17861); assay: ATG_Xbp1_CIS: Attagene CIS-FACTORIAL HepG2 Assay for human X-box Binding Protein 1 (XBP1) (AID 2282972); conditions: HepG2 XBP1 cis-element reporter, Attagene multiplex; actives raise or lower the signal
Procedure, shortened: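 HepG2 cells transiently transfected with cis-regulated multiple reporter transcription units; endogenous transcription factor activity measured 24 hours after chemical dosing. Reporter mRNA quantified by RT-PCR, 6-FAM primer extension, HpaI digestion and capillary electrophoresis; bidirectional fitting versus DMSO.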

[7] = ATG_GAL4_TRANS: Attagene TRANS-FACTORIAL HepG2 Assay for GAL4 (Internal Marker) (AID 2282976; active means hit-call score of the fitted dose curve at least 0.9, where 1 is the maximum); conditions: HepG2 Attagene TRANS GAL4 internal marker reporter
Procedure, shortened: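 First, HepG2 cells were transfected with reporter units under GAL4-UAS control. Next, they were treated with chemical for 24 h. Finally, RNA was reverse-transcribed, PCR-amplified, FAM-labelled and resolved by capillary electrophoresis, with induction scored against DMSO.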

[8] = molecular target: Oxysterols receptor LXR-alpha (Homo sapiens) (UniProt Q13133); assay: ATG_LXRa_TRANS: Attagene TRANS-FACTORIAL HepG2 Assay for human Liver X Receptor alpha (LXRa) (AID 2282980; active means hit-call score of the fitted dose curve at least 0.9, where 1 is the maximum); conditions: HepG2 Attagene TRANS reporter, LXRa transactivation
Procedure, shortened: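 Transfect HepG2 with GAL4-UAS multiplex reporter constructs (TRANS format, chimeric receptor-GAL4); treat 24 h; extract RNA, reverse-transcribe, PCR-amplify, FAM-label, HpaI-digest; resolve fragments by capillary electrophoresis. Upward response vs DMSO.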

[9] = molecular target: Oxysterols receptor LXR-beta (Homo sapiens) (UniProt P55055); assay: ATG_LXRb_TRANS: Attagene TRANS-FACTORIAL HepG2 Assay for human Liver X Receptor beta (LXRb) (AID 2282981; active means hit-call score of the fitted dose curve at least 0.9, where 1 is the maximum); conditions: HepG2 Attagene TRANS GAL4-LXRb reporter, mRNA
Procedure, shortened: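 HepG2 cells transiently transfected with multiple reporter transcription units carrying chimeric NR-Gal4 proteins acting on GAL4-UAS reporters; compound exposure 24 h. Reporter mRNA quantified by RT-PCR, 6-FAM labelling, HpaI digestion and capillary electrophoresis; gain of signal versus DMSO.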

[10] = ATG_M_06_TRANS: Attagene TRANS-FACTORIAL HepG2 Assay for M06 Transcription Factor (Internal Marker) (AID 2282983; active means hit-call score of the fitted dose curve at least 0.9, where 1 is the maximum;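 further: reporter transcript level by RT-PCR then capillary electrophoresis fluorescence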); conditions: HepG2 Attagene TRANS M06 internal marker reporter
Procedure, shortened: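 Transfect HepG2 with MRTUs → dose compounds 24 h → isolate RNA, oligo(dT) RT → PCR with reporter primers → 6-FAM primer extension → HpaI digest → CE fragment analysis. Positive direction vs DMSO.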

[11] = ATG_M_32_TRANS: Attagene TRANS-FACTORIAL HepG2 Assay for M32 Transcription Factor (Internal Marker) (AID 2282984; active means hit-call score of the fitted dose curve at least 0.9, where 1 is the maximum;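 further: transcript level of a background control reporter unit measured by RT-PCR and capillary electrophoresis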); conditions: HepG2 Attagene TRANS M32 internal marker reporter
Procedure, shortened: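 HepG2 cells transiently transfected with multiple GAL4-UAS reporter transcription units, dosed for 24 hours; reporter mRNA quantified by RT-PCR, 6-FAM primer extension, HpaI digestion and capillary electrophoresis. Gain-of-signal fitted versus DMSO baseline; internal background-control marker.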

[12] = molecular target: Nuclear receptor subfamily 4 group A member 2 (Homo sapiens) (UniProt P43354); assay: ATG_NURR1_TRANS: Attagene TRANS-FACTORIAL HepG2 Assay for human Nuclear Receptor Related Protein 1 (NURR1) (AID 2282985; active means hit-call score of the fitted dose curve at least 0.9, where 1 is the maximum); conditions: HepG2 Attagene TRANS reporter, mRNA readout
Procedure, shortened: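 HepG2 cells transiently transfected with GAL4-UAS reporter units and chimeric NR-Gal4 constructs; chemical exposure 24 h. Reporter mRNA quantified by RT-PCR, fluorescent labelling and capillary electrophoresis; gain of signal fitted relative to DMSO baseline.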

[13] = molecular target: Transcriptional activator Myb (Homo sapiens) (UniProt P10242); assay: ATG_Myb_CIS: Attagene CIS-FACTORIAL HepG2 Assay for human Myeloblastosis (Myb) Proto-Oncogene Transcription Factor (AID 2282986); conditions: HepG2 Attagene CIS-FACTORIAL Myb reporter transcription; actives raise or lower the signal
Procedure, shortened: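 HepG2 cells were transiently transfected with cis-regulated multiple reporter transcription units reflecting endogenous Myb activity, then exposed to compound for 24 hours. Reporter mRNA was measured by RT-PCR with capillary electrophoresis; bidirectional fitting versus DMSO baseline.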

[14] = molecular target: Nuclear respiratory factor 1 (Homo sapiens) (UniProt Q16656); assay: ATG_NRF1_CIS: Attagene CIS-FACTORIAL HepG2 Assay for human Nuclear Respiratory Factor 1 (NRF1) Orphan Gene (AID 2282987); conditions: HepG2 NRF1 cis-element reporter, Attagene multiplex; actives raise or lower the signal
Procedure, shortened: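 HepG2 cells transiently transfected with multiple reporter transcription units under cis-regulatory promoter control, so endogenous transcription-factor activity is read. After 24 h compound exposure, reporter mRNA quantified by RT-PCR, fluorescent labelling, HpaI digestion and capillary electrophoresis; bidirectional fitting versus DMSO.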

[15] = ATG_NFI_CIS: Attagene CIS-FACTORIAL HepG2 Assay for human Nuclear Factor I (NFI) (AID 2282989); conditions: HepG2 cis-regulatory reporter, NFI response element transcription; actives raise or lower the signal
Procedure, shortened: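 Endogenous TF activity in HepG2 cells transiently transfected with cis-element-driven multiplexed reporter units, read 24 h after dosing. Reporter mRNA quantified by RT-PCR, 6-FAM labelling, HpaI digestion and capillary electrophoresis; bidirectional fit versus DMSO.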

[16] = molecular target: Steroid hormone receptor ERR1 (Homo sapiens) (UniProt P11474); assay: ATG_ERRa_TRANS: Attagene TRANS-FACTORIAL HepG2 Assay for human Estrogen-Related Receptor alpha (ERRa) (AID 2282971; active means hit-call score of the fitted dose curve at least 0.9, where 1 is the maximum); conditions: HepG2 Attagene TRANS reporter, ERRa transactivation
Procedure, shortened: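 Reporter transcript induction was quantified by RT-PCR and capillary electrophoresis of FAM-labelled, HpaI-cut products after 24 h treatment of HepG2 cells carrying transiently transfected GAL4-UAS reporter units and an exogenous ERRa-Gal4 fusion; activity scored as increase over DMSO.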

[17] = molecular target: Glucocorticoid receptor (Homo sapiens) (UniProt P04150); assay: ATG_GR_TRANS: Attagene TRANS-FACTORIAL HepG2 Assay for human Glucocorticoid Receptor (GR) (AID 2282978; active means hit-call score of the fitted dose curve at least 0.9, where 1 is the maximum;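 further: activators score as hits since higher reporter transcript over DMSO is fitted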); conditions: HepG2 Attagene TRANS GR reporter, mRNA transcription
Procedure, shortened: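 HepG2 cells transiently transfected with multiplexed reporter units in which chimeric NR-GAL4 proteins drive GAL4-UAS reporters; 24 h compound exposure. Reporter mRNA measured by RT-PCR, 6-FAM labelling, HpaI digestion and capillary electrophoresis; gain-of-signal fitted versus DMSO.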

[18] = molecular target: Bile acid receptor (Homo sapiens) (UniProt Q96RI1); assay: ATG_FXR_TRANS: Attagene TRANS-FACTORIAL HepG2 Assay for Farnesoid X Receptor (FXR) (AID 2282979; active means hit-call score of the fitted dose curve at least 0.9, where 1 is the maximum;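 further: hits raise reporter mRNA above DMSO so AC50 marks FXR activation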); conditions: HepG2 Attagene TRANS FXR-GAL4 reporter transcription
Procedure, shortened: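 Transient transfection of HepG2 with multiplexed GAL4-UAS reporter units; exogenous FXR-GAL4 chimera. Dose 24 h → TriZol RNA → oligo(dT) RT → PCR, 6-FAM primer extension, HpaI cut → CE. Gain vs DMSO.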

[19] = molecular target: Hepatocyte nuclear factor 4-alpha (Homo sapiens) (UniProt P41235); assay: ATG_HNF4a_TRANS: Attagene TRANS-FACTORIAL HepG2 Assay for human Hepatocyte Nuclear Factor 4 alpha (HNF4a) (AID 2282982; active means hit-call score of the fitted dose curve at least 0.9, where 1 is the maximum); conditions: HepG2 HNF4a transactivation reporter, mRNA readout
Procedure, shortened: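 HepG2 cells transiently transfected with multiplexed GAL4-UAS reporter units responsive to chimeric NR-GAL4 proteins; compound exposure 24 h. Reporter mRNA quantified by RT-PCR, 6-FAM labelling, HpaI digestion and capillary electrophoresis; gain of signal versus DMSO baseline.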

Measured: AC50

Chain of Nuclear respiratory factor 1 (Homo sapiens) (Q16656 whole entry, looked up): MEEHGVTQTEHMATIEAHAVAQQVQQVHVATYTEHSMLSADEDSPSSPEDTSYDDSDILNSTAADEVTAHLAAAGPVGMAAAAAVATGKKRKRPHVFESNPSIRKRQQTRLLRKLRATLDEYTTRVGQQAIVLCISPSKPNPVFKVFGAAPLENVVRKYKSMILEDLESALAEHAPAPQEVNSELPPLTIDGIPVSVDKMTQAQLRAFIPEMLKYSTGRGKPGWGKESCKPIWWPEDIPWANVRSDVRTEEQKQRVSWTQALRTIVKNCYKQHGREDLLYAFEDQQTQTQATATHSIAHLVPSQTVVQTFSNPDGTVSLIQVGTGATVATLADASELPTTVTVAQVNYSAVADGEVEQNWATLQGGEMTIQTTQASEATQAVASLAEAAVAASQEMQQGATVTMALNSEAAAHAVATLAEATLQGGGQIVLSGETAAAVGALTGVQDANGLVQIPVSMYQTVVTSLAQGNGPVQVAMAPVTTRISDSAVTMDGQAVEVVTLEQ
Chain of Hepatocyte nuclear factor 4-alpha (Homo sapiens) (P41235 whole entry, looked up, the tested form may be a part): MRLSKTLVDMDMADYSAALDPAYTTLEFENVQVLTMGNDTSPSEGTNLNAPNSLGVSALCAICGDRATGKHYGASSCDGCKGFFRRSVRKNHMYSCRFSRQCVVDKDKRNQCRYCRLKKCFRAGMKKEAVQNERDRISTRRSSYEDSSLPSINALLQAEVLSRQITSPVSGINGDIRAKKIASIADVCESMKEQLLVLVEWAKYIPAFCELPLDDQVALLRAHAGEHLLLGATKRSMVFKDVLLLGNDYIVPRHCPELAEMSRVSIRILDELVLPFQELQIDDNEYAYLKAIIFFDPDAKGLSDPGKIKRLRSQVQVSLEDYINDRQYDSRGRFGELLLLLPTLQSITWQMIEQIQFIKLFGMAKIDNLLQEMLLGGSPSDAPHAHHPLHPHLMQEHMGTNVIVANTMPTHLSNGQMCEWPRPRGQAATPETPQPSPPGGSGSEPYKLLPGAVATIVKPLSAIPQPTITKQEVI
Chain of Transcriptional activator Myb (Homo sapiens) (P10242 whole entry, looked up): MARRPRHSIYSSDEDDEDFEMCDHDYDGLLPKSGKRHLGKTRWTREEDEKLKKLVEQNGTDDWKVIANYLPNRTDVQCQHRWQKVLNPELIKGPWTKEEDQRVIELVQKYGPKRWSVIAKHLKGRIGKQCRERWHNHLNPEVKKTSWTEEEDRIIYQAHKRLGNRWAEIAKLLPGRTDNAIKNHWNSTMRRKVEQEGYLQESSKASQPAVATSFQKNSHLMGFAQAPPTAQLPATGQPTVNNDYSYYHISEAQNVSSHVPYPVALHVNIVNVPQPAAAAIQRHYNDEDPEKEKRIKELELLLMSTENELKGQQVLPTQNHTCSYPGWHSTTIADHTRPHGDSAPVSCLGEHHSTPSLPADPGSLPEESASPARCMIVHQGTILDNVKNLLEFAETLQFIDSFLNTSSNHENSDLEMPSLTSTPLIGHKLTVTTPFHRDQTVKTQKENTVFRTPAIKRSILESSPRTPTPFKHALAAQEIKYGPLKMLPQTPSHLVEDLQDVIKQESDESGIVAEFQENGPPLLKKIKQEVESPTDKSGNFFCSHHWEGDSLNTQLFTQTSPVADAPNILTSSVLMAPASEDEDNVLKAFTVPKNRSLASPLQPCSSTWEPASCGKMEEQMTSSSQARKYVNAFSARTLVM
Chain of Estrogen receptor (Homo sapiens) (P03372 whole entry, looked up, the tested form may be a part): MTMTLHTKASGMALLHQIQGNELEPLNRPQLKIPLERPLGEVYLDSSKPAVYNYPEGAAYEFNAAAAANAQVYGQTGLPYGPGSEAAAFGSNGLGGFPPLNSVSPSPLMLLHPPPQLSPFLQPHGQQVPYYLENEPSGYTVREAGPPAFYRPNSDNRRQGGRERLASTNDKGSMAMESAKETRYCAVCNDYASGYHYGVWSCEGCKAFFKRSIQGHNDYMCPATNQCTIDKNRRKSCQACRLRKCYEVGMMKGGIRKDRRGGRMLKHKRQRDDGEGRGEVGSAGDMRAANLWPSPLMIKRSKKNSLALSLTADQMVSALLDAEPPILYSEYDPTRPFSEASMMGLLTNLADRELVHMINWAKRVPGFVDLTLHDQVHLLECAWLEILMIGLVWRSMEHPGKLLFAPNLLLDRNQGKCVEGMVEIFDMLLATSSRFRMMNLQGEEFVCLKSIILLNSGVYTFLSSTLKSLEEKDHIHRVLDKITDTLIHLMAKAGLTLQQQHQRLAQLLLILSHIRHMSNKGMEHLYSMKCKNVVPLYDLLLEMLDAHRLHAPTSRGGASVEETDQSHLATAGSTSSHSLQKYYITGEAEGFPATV
Chain of Steroid hormone receptor ERR1 (Homo sapiens) (P11474 whole entry, looked up, the tested form may be a part): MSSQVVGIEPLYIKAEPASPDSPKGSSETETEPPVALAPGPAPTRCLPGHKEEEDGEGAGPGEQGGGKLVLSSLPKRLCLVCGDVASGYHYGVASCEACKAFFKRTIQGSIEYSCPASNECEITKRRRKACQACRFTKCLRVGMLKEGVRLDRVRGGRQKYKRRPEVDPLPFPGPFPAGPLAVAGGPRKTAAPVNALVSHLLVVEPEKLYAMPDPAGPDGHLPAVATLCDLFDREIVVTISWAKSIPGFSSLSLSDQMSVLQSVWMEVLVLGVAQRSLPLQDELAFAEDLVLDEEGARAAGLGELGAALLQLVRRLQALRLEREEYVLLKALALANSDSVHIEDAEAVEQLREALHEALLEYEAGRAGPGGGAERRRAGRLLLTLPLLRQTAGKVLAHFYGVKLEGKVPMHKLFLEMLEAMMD
Chain of Oxysterols receptor LXR-beta (Homo sapiens) (P55055 whole entry, looked up, the tested form may be a part): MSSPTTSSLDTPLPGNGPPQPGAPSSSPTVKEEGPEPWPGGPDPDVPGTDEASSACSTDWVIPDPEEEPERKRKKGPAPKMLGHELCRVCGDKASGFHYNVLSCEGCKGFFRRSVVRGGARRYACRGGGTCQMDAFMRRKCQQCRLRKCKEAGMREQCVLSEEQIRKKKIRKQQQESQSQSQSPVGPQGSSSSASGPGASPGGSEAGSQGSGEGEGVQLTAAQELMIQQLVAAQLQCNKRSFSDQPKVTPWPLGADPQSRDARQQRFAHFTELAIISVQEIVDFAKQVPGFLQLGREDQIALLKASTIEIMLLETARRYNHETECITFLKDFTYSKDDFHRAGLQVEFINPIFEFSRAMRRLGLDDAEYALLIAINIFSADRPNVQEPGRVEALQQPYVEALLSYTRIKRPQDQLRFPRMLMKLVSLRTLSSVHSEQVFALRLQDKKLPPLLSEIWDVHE
Chain of Glucocorticoid receptor (Homo sapiens) (P04150 whole entry, looked up, the tested form may be a part): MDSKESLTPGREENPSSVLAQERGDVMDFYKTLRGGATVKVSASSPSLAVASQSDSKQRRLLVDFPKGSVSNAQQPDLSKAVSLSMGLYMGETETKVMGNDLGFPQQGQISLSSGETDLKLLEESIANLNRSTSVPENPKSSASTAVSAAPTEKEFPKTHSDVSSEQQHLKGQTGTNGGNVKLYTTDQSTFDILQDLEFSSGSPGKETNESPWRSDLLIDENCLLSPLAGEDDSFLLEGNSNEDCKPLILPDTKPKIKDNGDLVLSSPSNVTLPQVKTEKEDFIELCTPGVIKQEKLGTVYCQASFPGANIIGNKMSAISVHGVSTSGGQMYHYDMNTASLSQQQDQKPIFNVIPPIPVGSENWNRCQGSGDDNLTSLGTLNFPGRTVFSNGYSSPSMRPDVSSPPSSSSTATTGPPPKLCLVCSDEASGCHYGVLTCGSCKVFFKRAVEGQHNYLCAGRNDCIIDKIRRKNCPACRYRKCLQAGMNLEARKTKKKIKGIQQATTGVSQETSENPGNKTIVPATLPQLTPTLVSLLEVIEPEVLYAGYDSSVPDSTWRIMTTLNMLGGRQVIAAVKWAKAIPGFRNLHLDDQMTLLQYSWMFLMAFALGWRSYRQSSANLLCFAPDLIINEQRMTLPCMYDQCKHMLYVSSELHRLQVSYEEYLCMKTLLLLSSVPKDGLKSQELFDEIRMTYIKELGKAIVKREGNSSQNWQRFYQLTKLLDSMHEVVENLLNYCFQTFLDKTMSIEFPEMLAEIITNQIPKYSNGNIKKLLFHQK
Chain of Nuclear receptor subfamily 4 group A member 2 (Homo sapiens) (P43354 whole entry, looked up, the tested form may be a part): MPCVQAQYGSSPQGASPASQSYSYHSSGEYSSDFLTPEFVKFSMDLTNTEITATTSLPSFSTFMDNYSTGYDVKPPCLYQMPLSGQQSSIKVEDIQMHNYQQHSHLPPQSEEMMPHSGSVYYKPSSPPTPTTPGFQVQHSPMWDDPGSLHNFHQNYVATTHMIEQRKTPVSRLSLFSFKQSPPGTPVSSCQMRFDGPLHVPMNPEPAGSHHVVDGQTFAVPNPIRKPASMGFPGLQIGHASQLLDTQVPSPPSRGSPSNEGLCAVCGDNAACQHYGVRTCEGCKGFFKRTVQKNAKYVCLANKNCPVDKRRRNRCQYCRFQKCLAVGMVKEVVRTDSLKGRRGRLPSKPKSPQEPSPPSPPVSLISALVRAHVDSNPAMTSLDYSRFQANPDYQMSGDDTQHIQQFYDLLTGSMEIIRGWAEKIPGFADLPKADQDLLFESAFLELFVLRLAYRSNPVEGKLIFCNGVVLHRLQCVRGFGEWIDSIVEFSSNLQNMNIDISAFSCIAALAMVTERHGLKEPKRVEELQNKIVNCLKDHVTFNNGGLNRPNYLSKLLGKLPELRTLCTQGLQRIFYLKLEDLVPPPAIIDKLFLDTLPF
Chain of Bile acid receptor (Homo sapiens) (Q96RI1 whole entry, looked up, the tested form may be a part): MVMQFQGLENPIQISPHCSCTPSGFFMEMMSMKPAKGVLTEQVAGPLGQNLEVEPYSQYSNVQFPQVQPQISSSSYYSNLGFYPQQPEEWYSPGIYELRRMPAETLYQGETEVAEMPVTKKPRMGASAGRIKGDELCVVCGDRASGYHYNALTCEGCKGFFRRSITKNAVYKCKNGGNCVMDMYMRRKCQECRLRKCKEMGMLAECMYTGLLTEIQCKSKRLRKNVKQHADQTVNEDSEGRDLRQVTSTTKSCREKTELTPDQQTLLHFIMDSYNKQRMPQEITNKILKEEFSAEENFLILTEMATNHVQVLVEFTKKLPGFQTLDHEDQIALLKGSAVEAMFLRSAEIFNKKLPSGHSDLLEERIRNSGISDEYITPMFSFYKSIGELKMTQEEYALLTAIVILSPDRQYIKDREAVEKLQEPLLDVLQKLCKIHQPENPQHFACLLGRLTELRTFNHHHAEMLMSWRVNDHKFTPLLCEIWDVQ

C[C@@H]1C[C@H]2[C@@H]3CCC4=CC(=O)C=C[C@]4(C)[C@@]3(F)[C@@H](O)C[C@]2(C)[C@@]1(O)C(=O)COP(=O)(O)O
active: [3] 473 nM
inactive: [1] | [2] | [3] | [4] | [5] | [6] | [7] | [8] | [9] | [10] | [11] | [12] | [13] | [14] | [15]

CCCCCCC(=O)O
not listed: [12]
inactive: all other assays above

CCCCCCCCCCCCCCCS(=O)(=O)Oc1ccccc1
not listed: [7] | [8] | [11] | [12] | [16] | [17]
inactive: all other assays above

CCC(=C(c1ccc(O)cc1)c1ccc(OCCN(C)C)cc1)c1ccccc1
inactive: [1] | [2] | [3] | [4] | [16] | [6] | [7] | [17] | [18] | [8] | [9] | [19] | [10] | [11] | [13] | [14] | [15]
active: [1] 3.39 µM | [2] 10.4 µM | [4] 3.53 µM and 7.1 µM and 2.37 µM | [6] 11.2 µM and 2.37 µM | [13] 11.3 µM
